40 compounds from PubChem BioAssay (NCI) can be followed below.

Compounds without any hit were thinned out: in the full panel of roughly 83,000, 20% have a hit.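 Cell lines were cultured in 96-well plates, exposed to a single compound concentration, and assessed for percent growth 48 hours later.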 Values without a mark were called inactive. Active and inactive are the calls of the source.

The experiment has as its system NCI-H460 lung. As to the kind of experiment: NCI-60 one-dose screen, 48 h (100 = growth as untreated, 0 = no growth, -100 = all killed). Conditions: 10 µM unless noted. Here is the method:
Growth inhibition of the NCI-H460 human Non-Small Cell Lung tumor cell line is measured as a screen for anti-cancer activity. Cells are grown in 96 well plates and exposed to the test compound for 48 hours. Compounds are tested at a single concentration, which is 10^-5 M for most compounds. The reported endpoint is percent growth (GI% or GIPRCNT), where numbers from 0 - 100% represent growth inhibition, and numbers from -100% - 0 represent cell death. For example, a value of 40 represents 60% growth inhibition. A value of 0 means no net growth occurred over the course of the experiment. A value of -40 indicates 40% of cells at the beginning of the experiment died by the end of the experiment. A value of -100 means all cells are dead at the end of the experiment.
NCI-60 Human Tumor Cell Lines Screen was performed using the standard one-dose NCI protocol, which is described in more detail at https://dtp.cancer.gov/discovery_development/nci-60/default.htm.
Compounds with GIPRCNT values below 10 were considered active. Activity score was based on GIPRCNT using the following formula: […]
Score is 0 for GIPRCNT values of 100 or above, 50 for GIPRCNT values of 0, and 100 for GIPRCNT values of -100.
For `CSc1nc(-c2cccs2)c2c(N)[nH]nc2n1`, the growth is 113%. The figure for `CC(C)C1=C[C@@]23CC[C@H]4[C@](C)(COCCC#N)CCC[C@]4(C)[C@H]2C[C@@H]1[C@@H]1[C@H]3[C@@H](OCCC#N)CC[C@@H]1OCCC#N` is 30.3%; for `NC(=O)C(O)(c1ccccc1)c1ccccc1` it is 104%. As to `O=c1nc(-c2ccccc2)c2cc(-c3ccc(N4CCCC4)nc3)ccc2[nH]1`, the growth is 57.7%. Take `CCCNc1nc(C)[nH]c(=O)c1S`: the growth is 111%. The figure for `NC(N)=NC(N)=Nc1cc2ccccc2c2ccccc12` is 21.9%; for `O=C(Nc1ccc2ncnc(Nc3ccc(F)c(Cl)c3)c2c1)c1ccccc1` it is 30.4%; for `C#C[C@@]1(O)[C@@H](CO)O[C@@H](n2cc(-c3ccco3)c3c(N)ncnc32)[C@@H]1O` it is 52.1%. Then `C#CCN1C(=O)c2ccccc2N(CC#C)C12CCN(Cc1cn(CC(=O)Nc3ccccc3C(N)=O)nn1)CC2`, with 89.7%; and `c1ccc2c3c([nH]c2c1)C(c1ccc(C2NCCc4c2[nH]c2ccccc42)cc1)NCC3` (stereo not given), with -71.6% (active). Then `COC(=O)/C=C/c1cc(OC(C)=O)c2c(c1)C(C(=O)OC)C(c1ccc(OC(C)=O)c(OC(C)=O)c1)O2` (stereo not given), with 13.8%. As for `NCCCn1c2c(c3cc(-c4ccn[nH]4)ccc3c1=O)C(=O)c1ccccc1-2`, the growth was 11.8%. Then `COC(=O)[C@]1(C)CCC[C@]2(C)[C@H]3C[C@H]4C(C(C)C)=C[C@]3(CC[C@H]21)[C@@H]1C(=O)N(CCC#N)C(=O)[C@@H]14`, with 101%; and `CCOC(=O)c1c(C(F)(F)F)n([O-])c2ccc(Cl)cc2[n+]1=O`, with -78.5% (active).

For `CCOCc1nc2ccccc2c(=O)[nH]1`, the growth is 101%. The figure for `CC(C)(C#N)c1cc(F)cc(C(=O)Nc2cc(Nc3ncccc3-c3ncnc4nc[nH]c34)ccc2F)c1` is 30.5%; for `COc1ccc2[nH]c(=O)c(/C=C/C(=O)/C=C/c3ccc(O)c(OC)c3)cc2c1` it is 20.1%; for `Nc1ccc(C2=NN(C(=O)c3cc(-c4ccc(Cl)cc4)nc4ccccc34)C(c3ccc(Cl)cc3)C2)cc1` (stereo not given) it is 17.2%. Consider `C=C1C(=O)O[C@H]2[C@H]1CC/C(COC(=O)NCc1nc3ccccc3[nH]1)=C\CC[C@@]1(C)O[C@@H]21`, for which the growth is 102%. Then `Cc1nc2sc(C(=O)Nc3ccccc3Cl)c(N)c2cc1C(C)O` (stereo not given), with 98.8%; and `CCCCn1c(=O)c(/C=C/C(=O)/C=C/c2ccc(OC)cc2)cc2cc(Cl)ccc21`, with 20.7%.

As to `Cc1nc2sc(C(=O)Nc3cccc4ccccc34)c(N)c2cc1C(C)O` (stereo not given), the growth was 9.5% (active). Turning to `COC(=O)c1nc(-c2ccccc2)oc1S(=O)(=O)n1nc(C)cc1N`, the growth was 96.9%. The figure for `O=C1C(=O)c2c(nc3ccc(Br)cn23)-c2ccccc21` is -63.2% (active); for `N#CC(C#N)=C1NC(c2ccccc2)=C(c2ccccc2)C(c2ccccc2Cl)=C1C#N` it is 111%; for `CCOC(=O)c1cnn(-c2nc(-c3ccc(F)cc3)c(C#N)c(N3CCOCC3)n2)c1N` it is 100%. The figure for `C=C1C(=O)O[C@H]2[C@H]1CC/C(COC(=O)c1cccnc1N)=C\CC[C@@]1(C)O[C@@H]21` is 5.22% (active); for `C=C1C(=O)O[C@H]2[C@H]1CC/C(COC(=O)/C=C/c1cccnc1)=C\CC[C@@]1(C)O[C@@H]21` it is 77.4%. For `CN(C)CCCn1c2c(c3cc(-c4ccco4)ccc3c1=O)C(=O)c1ccccc1-2`, the growth was 46.3%.

With `COc1cc(/C=C/CO)cc(OC)c1O[C@@H]1O[C@H](CO)[C@@H](O)[C@H](O)[C@H]1O`, the growth was 103%. The figure for `COc1cc2c(cc1OC)C(Sc1ccc(Cl)cc1)c1c(nc(N)c(C#N)c1N)O2` (stereo not given) is -55% (active); for `O=C(Nc1ccc2ncnc(Nc3cccc(C(F)(F)F)c3)c2c1)c1cccs1` it is 22.5%. Regarding `COc1cc(C2=NN(C(C)=O)C(c3cccc(Nc4ccnc5cc(C(F)(F)F)ccc45)c3)C2)cc(OC)c1OC` (stereo not given), the growth is 57.6%.

As to `Cc1ccc(-c2nc(C#N)c(S(=O)(=O)N(C)CCO)o2)cc1`, the growth is 89.3%. The figure for `N#Cc1nc(-c2ccccc2)oc1S(=O)(=O)NCC(c1ccc(Cl)cc1)N1CCCCC1` (stereo not given) is 77.2%; for `Cc1ccc(C2CC(c3ccc(Nc4nc(NCCO)nc(NCCO)n4)cc3)=NN2c2ccc(Cl)cc2)cc1` (stereo not given) it is 26.6%; for `C=C(C)[C@@H]1CC[C@]2(C(=O)N3CCN(C)CC3)CC[C@]3(C)[C@H](CC[C@@H]4[C@@]5(C)C/C(=C/c6ccco6)C(=O)C(C)(C)[C@@H]5CC[C@]43C)[C@@H]12` it is 64.9%. Then `CCOC(=O)CC[C@H](NC(=O)c1ccc(NC)c2ccccc12)C(=O)OCC`, with 101%; and `COc1ccc(C(=O)c2cc(OC)c(C)c(OC)c2)cc1OC(=O)CCl`, with 7.36% (active); and `O=C(CCCC(=O)Nc1ccc(-n2nnc3cc(Cl)c(Cl)cc32)cc1)Nc1ccc(-n2nnc3cc(Cl)c(Cl)cc32)cc1`, with 14.9%.
